Test [1] has as its target Albumin (Bos taurus) (UniProt P02769). As to the kind of experiment: compounds binding labelled BSA control protein – biochemical, small-molecule microarray, Alexa647 label, 635/667 nm fluorescence, artefact control for SMM control protein annotation, profiling panel (AID 1118).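 Further: score merges 667 nm emission intensity and signal-to-noise per printed compound spot.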 As to conditions: BSA-A647 binding, fluorescence 635 nm, higher = more signal.
The nature of test [2]: probe aXIP binding to arrayed compounds – biochemical, NeuroSMM set, 635/667 nm fluorescence, primary screen (AID 1119).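 Further: probe is the protein aXip251-270 applied at 1 µg/mL to compound-printed slides; binding of probe to printed compounds measured as 667 nm fluorescence plus signal to noise.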 To be noted: small-molecule microarray, higher = more signal, called active from +8 up or from −8 down.
A short description of test [3]: probe aNOTCH3 binding on compound microarray – biochemical, small-molecule microarray, 635/667 nm fluorescence, primary screen (AID 1120).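 Further: probe is a biotin-tagged antibody raised against NOTCH3 rather than NOTCH3 protein; score merges spot fluorescence near 667 nm with spot signal to noise.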 As to conditions: higher = more signal.
Test [4] is described as follows: probe aNOTCH2 binding on compound microarray – biochemical, small-molecule microarray, 635/667 nm fluorescence, primary screen (AID 1121).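 Further: score merges feature fluorescence read at 667 nm with its signal to noise.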 To be noted: higher = more signal.
Test [5] has as its target Carbonic anhydrase 2 (Homo sapiens) (UniProt P00918). The experiment in a line: compounds binding carbonic anhydrase 2 – biochemical, small-molecule microarray, Alexa647-labelled CAII, profiling panel (AID 1122). As to conditions: CAII-A647 binding fluorescence, higher = more signal.
The nature of test [6]: COS7 lysate on small-molecule microarray, probe aHis, 635 nm (AID 1123).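 Further: z-score combines 667nm fluorescence intensity with signal-to-noise per printed compound spot.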 As to conditions: COS7 cell lysate, fluorescence, higher = more signal.
A short description of test [7]: probe aLAP1 signal on lysate-treated microarray – cell lysate, small-molecule microarray, COS7 lysate, primary screen (AID 1124).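 Further: lysate comes from COS7 cells expressing LAP1 and is applied at 0.3 µg/mL; score merges spot fluorescence near 667 nm with signal-to-noise over triplicate slides.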 As to conditions: probe aLAP1, fluorescence, higher = more signal.
Test [8] relates to Sam68 (KHDRBS1). As to the kind of experiment: compounds binding KHDRBS1 protein – biochemical, small-molecule microarray, 635 nm fluorescence, primary screen (AID 1125).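 Further: score merges 667 nm channel intensity with signal to noise over triplicate slides.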 To be noted: higher = more signal.
In test [9] the test system is Chordin-like protein 2 (CHRDL2). The experiment in a line: compounds binding chordin-like 2 – biochemical, small-molecule microarray, 635 nm fluorescence, primary screen (AID 1126).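 Further: printed compound slides probed with Chrdl2 protein at 4 µg/mL for 1 h at 4 C; score merges 667 nm emission intensity with signal to noise over three replicate slides.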 To be noted: fluorescence 635 nm, higher = more signal.
The target of test [10] is Concanavalin-A (Canavalia ensiformis) (UniProt P02866). As to the kind of experiment: compounds binding concanavalin A lectin – biochemical, small-molecule microarray, Alexa647 label, 635 nm, artefact control for SMM control protein annotation, primary screen (AID 1127).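 Further: z combines 667 nm emission intensity with signal-to-noise across three replicate slides.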 To be noted: ConA-A647 binding fluorescence, higher = more signal.
Concanavalin-A (Canavalia ensiformis), sequence (P02866 whole entry, looked up): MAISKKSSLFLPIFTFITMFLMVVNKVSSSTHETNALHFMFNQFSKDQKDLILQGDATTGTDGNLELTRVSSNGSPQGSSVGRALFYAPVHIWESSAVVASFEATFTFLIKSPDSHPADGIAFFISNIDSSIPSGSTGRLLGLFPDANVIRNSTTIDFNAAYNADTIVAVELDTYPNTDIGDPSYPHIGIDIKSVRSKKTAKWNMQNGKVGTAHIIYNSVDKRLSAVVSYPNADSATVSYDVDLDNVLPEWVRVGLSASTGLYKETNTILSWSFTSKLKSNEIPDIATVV

The structures appear in SMILES notation. Active and inactive are the calls of the source.

Albumin (Bos taurus), sequence (P02769 whole entry, looked up): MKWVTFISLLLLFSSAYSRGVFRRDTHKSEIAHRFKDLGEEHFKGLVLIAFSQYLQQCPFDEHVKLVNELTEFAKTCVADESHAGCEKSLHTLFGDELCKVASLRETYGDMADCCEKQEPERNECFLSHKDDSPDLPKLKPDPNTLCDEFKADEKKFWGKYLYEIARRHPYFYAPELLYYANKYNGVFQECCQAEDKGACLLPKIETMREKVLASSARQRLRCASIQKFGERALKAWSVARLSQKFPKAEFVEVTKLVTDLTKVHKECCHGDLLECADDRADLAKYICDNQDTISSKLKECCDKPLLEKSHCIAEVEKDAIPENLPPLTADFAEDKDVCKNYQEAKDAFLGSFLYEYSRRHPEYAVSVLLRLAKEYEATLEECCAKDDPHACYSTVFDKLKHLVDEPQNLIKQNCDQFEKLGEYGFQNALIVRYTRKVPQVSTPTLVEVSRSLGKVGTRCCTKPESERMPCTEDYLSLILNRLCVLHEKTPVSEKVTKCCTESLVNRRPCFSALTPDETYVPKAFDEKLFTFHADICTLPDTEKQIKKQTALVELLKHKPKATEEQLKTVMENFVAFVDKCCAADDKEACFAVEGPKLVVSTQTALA

In the case of `[N-]=[N+]=NCc1ccccc1C[C@@]1(C(=O)N2CCOCC2)N=C(c2ccc(OCCCO)cc2)O[C@@H]1c1ccccc1`, the composite z-score in [1] was found to be 0.851; in [3], 0.056; in test [4], 0.0012; in test [5] it was 0.617; in test [6] it was 2.92; in test [7], 0.491. Besides, the composite z-score in test [8] is 1.11; in test [9], -0.577; in [10], 1.08. Besides, the composite Z-score in test [2] was 0.879 (inactive).

Regarding `C#CCN([C@@H](Cc1ccc(O)cc1)C(=O)OC)[C@@H](/C=C/C1CC1)[C@H](O)Cc1ccccc1`, the composite z-score in test [1] was -0.865; in [3], -0.0567; in [4] it was -0.172; in [5], -0.303; in test [6] it was 0.071; in [7], 0.0995. Moreover, the figures for the composite z-score in test [8], in test [9] and in test [10] were -0.0361, 0.523 and -0.58, respectively. For the same molecule, in test [2], the composite Z-score was -0.0582 (inactive).

In the case of `CCC[C@@H]1C[C@@]1(CCC)[C@@H](NC(=O)OCc1ccccc1)c1ccc(-c2ccccc2)cc1`, the composite z-score in test [1] is -0.477; in test [3], 0.112; in test [4], 0.0339; in [5], -0.198; in test [6], 0.27; in test [7], 0.643. Moreover, the composite z-score in test [8] is -0.303; in test [9] it was -0.141; in test [10] it was -0.914. Moreover, in test [2], the composite Z-score is 0.572 (inactive).

For the molecule `O=C(NCc1ccccc1)[C@@H]1c2ccccc2C(=O)N(Cc2ccccc2C(F)(F)F)[C@H]1c1ccc(CO)cc1`, the composite z-score in test [1] is -0.0228; in [3], -0.232; in test [4], -0.13; in test [5], 0.759; in test [6], 0.829; in test [7], 2.63. Moreover, the composite z-score is 0.227 in test [8], -1.2 in test [9] and 0.612 in [10]. Moreover, the composite Z-score in [2] was -0.683 (inactive).

On to `C=CCC(OC(C)=O)[C@@H]1[C@@H](N(Cc2cc3ccccc3o2)C(=O)c2ccc(-c3ccccc3)cc2)c2cc(OCCCO)ccc2N1C(=O)c1ccc2ccccc2c1` (stereo not given in full), for which the composite z-score is 0.0005 in test [1]; -0.154 in test [3]; -0.106 in test [4]; -0.105 in test [5]; 0.612 in test [6]; 0.0944 in test [7]. Besides, the composite z-score was 0.095 in test [8], 0.0295 in test [9] and -0.0066 in test [10]. Besides, in test [2], the composite Z-score was 0.142 (inactive).

Regarding `[N-]=[N+]=NCc1ccccc1[C@H]1OC(c2ccc(OCCCO)cc2)=N[C@@]1(CCS(=O)(=O)c1ccccc1)C(=O)N1CCCCC1`, the composite z-score came to 1.05 in test [1]; 0.268 in test [3]; 0.0562 in test [4]; 0.753 in test [5]; 2.83 in test [6]; 0.512 in test [7]. The composite z-score in test [8] was 1.31; in test [9] it was -0.565; in test [10], 1.2. In addition, the composite Z-score in test [2] was 0.32 (inactive).

As for `O=C(CS)NCCCCCNC(=O)[C@@H]1C[C@@H]2C(=O)N3CCC[C@H]3C(=O)N2[C@@H]1c1cccc(OCCO)c1`, the composite z-score was -0.105 in test [1]; -0.284 in test [3]; -0.258 in [4]; 0.747 in test [5]; 2.18 in test [6]; 0.503 in test [7]. Besides, the figures for the composite z-score in test [8], in [9] and in [10] were 0.246, 0.712 and 0.91, respectively. In addition, the composite Z-score in test [2] was 1.11 (inactive).

Take `COC(=O)c1c(CC[C@@H](CO)NC(=O)N[C@H](Cn2cc(C3(O)CCCCC3)nn2)C(C)C)oc(C(C)=O)c1C(=O)OC`: the composite z-score was -0.471 in [1]; 0.0282 in [3]; -0.0878 in test [4]; 0.209 in [5]; 0.32 in test [6]; -0.0003 in [7]. Moreover, the composite z-score was found to be 1.14 in test [8], 0.513 in test [9] and 1.16 in [10]. In addition, the composite Z-score in test [2] was 0.183 (inactive).

Take `CCCCCCCCCCC(O)C1C=CC2C(=O)N(C)C(=O)C2N1NC(=O)OC(C)(C)C` (stereo not given): the composite z-score in test [1] is 0.682; in test [3], -0.0077; in test [4] it was -0.124; in test [5], 0.344; in [6], 1.24; in test [7], -0.45. Also, the composite z-score is 0.717 in test [8], -0.409 in test [9] and 1.12 in test [10]. In addition, the composite Z-score in [2] was 0.245 (inactive).

Consider `COC(=O)[C@@]1(Cc2ccc(OC)cc2)[C@H]2c3cc(C(=O)N(C)C)n(Cc4ccc(Cl)c(C(F)(F)F)c4)c3C[C@H]2CN1C(=O)c1ccccc1`, for which the composite z-score in [1] was 0.962; in [3] it was 0.406; in test [4], 0.29; in [5] it was 0.377; in test [6], 2.65; in test [7] it was 0.0516. The composite z-score was 1.26 in [8], -0.763 in [9] and 0.952 in [10]. In addition, the composite Z-score in test [2] was 0.579 (inactive).

Consider `CCOC(=O)c1ccc(NC(=O)O[C@H]2[C@H](OC(=O)Nc3ccc4c(c3)OCO4)[C@@H](OC(=O)Nc3ccc4c(c3)OCO4)[C@@H](OC)O[C@@H]2CO)cc1`, for which the composite z-score in test [1] was 0.862; in test [3], 0.291; in test [4], -0.0226; in test [5], 0.516; in test [6], 2.56; in test [7], 0.535. Besides, the composite z-score in test [8] came to 1.31; in [9], 0.0612; in [10], 1.14. In addition, the composite Z-score in [2] was 0.805 (inactive).

For the molecule `CC1=C([C@H](O)CCc2ccccc2)[C@H](CO)[C@@H]2C(=O)N(C)C(=O)[C@@H]2C1`, the composite z-score was 0.361 in test [1]; 0.0313 in test [3]; 0.0592 in [4]; 0.125 in [5]; 0.58 in [6]; 0.244 in test [7]. Further, the composite z-score worked out at 0.535 in [8], 0.557 in test [9] and 0.476 in test [10]. In [2], the composite Z-score is -0.297 (inactive).

For `C=C[C@@H](OC)[C@H](OC(=O)Nc1ccc(SC)cc1)c1ccc(O)c(F)c1`, the composite z-score is 0.622 in [1]; 0.0337 in test [3]; -0.0891 in test [4]; 0.699 in test [5]; 2.18 in [6]; 0.683 in [7]. Also, the composite z-score in test [8] came out at 1.07; in [9], 0.0611; in test [10], 0.0462. Also, in test [2], the composite Z-score is -0.584 (inactive).

Regarding `NCCCCCCNC(=O)[C@@H]1C[C@@H]2C(=O)N[C@@H](CCCCN)C(=O)N2[C@@H]1c1cccc(OCCO)c1`, the composite z-score was -0.907 in test [1]; 0.645 in test [3]; 0.163 in test [4]; 0.584 in [5]; -0.191 in test [6]; 0.767 in test [7]. The figures for the composite z-score in test [8], in test [9] and in test [10] were 1.2, 1.05 and 0.718, respectively. The composite Z-score in test [2] was 2.87 (inactive).

As to `O=C1OCC=C[C@H]2OC34C=CCN(Cn5nnc6ccccc65)C(=O)[C@H]3N(CCCO)C(=O)[C@@H]4[C@@H]12` (stereo not given in full), the composite z-score in test [1] is -0.877; in test [3] it was -0.279; in test [4], -0.185; in [5], 0.847; in test [6], -0.145; in [7] it was -0.124. Further, the results for the composite z-score in test [8], in [9] and in test [10] were -0.196, -0.682 and -0.0288, respectively. Moreover, the composite Z-score in [2] was -0.309 (inactive).

`COCCOC(=O)N1C(=O)[C@@]2(c3cc(C#CC4=CCCCC4)ccc31)[C@H](c1ccccc1OCCO)N1[C@H](c3ccccc3)[C@H](c3ccccc3)OC(=O)[C@H]1[C@@H]2C(=O)N1CCCCCCC1`: the composite z-score is -0.0107 in test [1]; -0.582 in test [3]; -0.26 in [4]; 0.592 in test [5]; 2.23 in test [6]; 0.22 in [7]. Further, the composite z-score in [8] amounted to 1.34; in test [9], 0.323; in test [10], 0.592. The composite Z-score in [2] is 0.181 (inactive).

(Values after PubChem BioAssay.)
